Screening results from PubChem BioAssay.
The list is not random: actives were taken first. Their share in the collection is about 7.3%.
uPA surface inh – cell surface uPA generation inhibition; cell surface uPA generation assay, qHTS; Potency, µM (series often up to 38.3 µM), for the others: top-dose activity change, negative = inhibition, usual class: inhibitors; hit rate 0.31% among 330,000; AID 540303; active = well fitted inhibition curve with a large enough effect; inconclusive = small, poorly fitted or top-dose-only effect; inactive = no such curve, though single readings can be large or run the other way; tested in mouse RAW 264.7 cells; note: % is set by controls: 0 for no effect and ±100 for the full control effect; nearly all actives have a fitted effect of over 55% in size
SMN2 splice up – increases expression of the SMN2 splice variant | HEK293 SMN2-luciferase splicing reporter, luminescence, 30-36 h | Potency, µM (doses to about 46.1 µM), inactives show at the highest dose activity change, positive = activation, actives largely listed as activators | hit rate 2.8% among 210,000; note: % of control where 0% means no effect; nearly all actives have a fitted effect of over 55% in size
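qHTS luciferase splicing reporter: luminescence rises when SMN2 exon 7 is included in transfected HEK293 cells. Compound exposure lasted 30-36 h at 37C, with 4.5 mM final sodium butyrate as control, followed by a ONE-Glo read.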
Rab9 promoter act – Rab9 promoter activation | Huh7 Rab9 promoter-luciferase reporter, luminescence, 24 h | Potency, µM (titrated, usually from 9.22 µM), without a hit: top-dose activation, negative = inhibition, most hits filed as activators | hit rate 2.8% among 320,000 | AID 485297; note: % of control where 0% means no effect; nearly all actives have a fitted effect of over 60% in size
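Promoter activation is measured as luciferase luminescence in Huh7 cells stably transfected with a Rab9 promoter–luciferase construct, following 24 h compound exposure at 37 °C and 10 min reagent incubation at ambient temperature.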
NPC1 promoter act – activators of NPC1 promoter; Huh7 NPC1 promoter luciferase reporter, 24 h; Potency, µM (series often up to 9.22 µM), for the others: at the top dose activation, actives largely listed as activators; hit rate 2.4% among 320,000; note: % of control where 0% means no effect; nearly all actives have a fitted effect of over 60% in size
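Stably transfected Huh7 (NPC1 promoter→luciferase), 1500 cells/well in Opti-MEM + 10% FBS, 2 h settle, then compound 24 h at 37 °C. Luminescence after 10 min with Amplite reagent.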
FLuc counter – counter-screen for miR-21 project: firefly luciferase inhibitors or activators. hit rate 6.9% among 360,000. Potency, µM (highest dose often 57.5 µM), for the others: at the highest dose activity change, negative = inhibition, usual class: inhibitors. P08659. purified FLuc, Km substrates, luminescence inhibition;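 note: plate controls were vehicle for no effect and reference inhibitor for full effect; nearly all actives have a fitted effect of over 55% in size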
Target sequence (P08659 whole entry, looked up): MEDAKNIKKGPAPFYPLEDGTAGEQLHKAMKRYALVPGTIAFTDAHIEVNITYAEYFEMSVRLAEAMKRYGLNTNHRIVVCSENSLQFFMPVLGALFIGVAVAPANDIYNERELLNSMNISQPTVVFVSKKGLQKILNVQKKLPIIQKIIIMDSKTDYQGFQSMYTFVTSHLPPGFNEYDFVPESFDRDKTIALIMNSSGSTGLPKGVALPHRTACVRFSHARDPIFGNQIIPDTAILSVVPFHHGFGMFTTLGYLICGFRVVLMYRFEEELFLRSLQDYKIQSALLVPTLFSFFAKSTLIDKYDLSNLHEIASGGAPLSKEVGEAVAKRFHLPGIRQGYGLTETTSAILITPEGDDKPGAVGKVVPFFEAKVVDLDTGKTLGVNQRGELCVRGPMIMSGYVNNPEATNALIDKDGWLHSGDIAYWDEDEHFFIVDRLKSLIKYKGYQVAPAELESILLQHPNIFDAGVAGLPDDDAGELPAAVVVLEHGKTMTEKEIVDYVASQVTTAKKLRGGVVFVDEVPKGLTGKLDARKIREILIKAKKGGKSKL
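Purified P. pyralis luciferase, 10 nM final, with Km-level 10 uM D-luciferin and 10 uM ATP in 50 mM Tris acetate pH 7.5, 10 mM Mg acetate, 0.01% Tween-20, 0.05% BSA; 6-point qHTS titration about 60 µM downward; luminescence read.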
ELG1 genotox – inducers of genotoxicity in HEK293T ELG1-luciferase cells | HEK293T ELG1-luciferase reporter, luminescence, 16 h | Potency, µM (titrated, usually from 46 µM), for inactives: top-dose activity change, positive = activation, hits mostly activators | hit rate 1.3% among 330,000; note: % of control where 0% means no effect; nearly all actives have a fitted effect of over 60% in size
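Luminescence read-out: rising ELG1-luciferase signal, reflecting elevated ELG1 protein under genetic stress, flags genotoxic compounds. Cells were treated for 16 hr at 37 °C before ONE-Glo detection.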
* marks the source's active call; other numbers are inactive results; ? = inconclusive; / = not tested or not shown; [ ] = dose if it differs, or a comment. Unless noted, calls come from the whole dose curve; as a rule, active = well fitted curve in the direction sought with a large enough effect; inconclusive = small, poorly fitted or top-dose-only effect, or another doubt; inactive = no such curve, though single readings can be large; an effect the other way counts as inactive or inconclusive. Potency is the fitted concentration of half-maximal effect.

SMILES | uPA surface inh | SMN2 splice up | Rab9 promoter act | NPC1 promoter act | FLuc counter | ELG1 genotox
Cc1sc(NC(=O)c2ccco2)nc1-c1ccc2c(c1)CC(C)N2C(=O)C1CC1 (configuration not stated) | / | -37.6% | 12.2% | -1.4% | 19µM* | -31.2%
CCC(=O)c1ccc(-c2ccccc2)cc1 | 3.9% | ? | 1.7% | 2.9% | 15.1µM* | ?
Cc1ccc2nc(NC(=O)CN3C(=O)C4CC=CCC4C3=O)sc2c1 (configuration not stated) | -1.8% | 12.7% | 1.2% | -5.3% | 10.7µM* | 1.3%
Nc1ccc(-c2cc(N)n(-c3ccccc3)n2)cc1 | -0.2% | ? | ? | 0.1% | ? | 9.3%
CC(=O)c1cc(-c2ccc(F)cc2)n(CCC(=O)NCc2ccccc2C)c1C | / | -4.1% | / | / | 0.4% | /
CC(=O)c1ccc(NC(=O)c2cc3sccc3n2Cc2ccc(Cl)cc2)cc1 | / | -1.9% | / | / | 4.9% | /
O=C(NN=C1CCCCCC1)c1cn(-c2ccccc2)nc1-c1ccccc1 | -0.5% | -28.5% | 0.9% | -3.1% | 15.1µM* | 0.0%
CC(=O)N(C)c1ccc(NC(=O)Nc2ccc(C)cc2)cc1 | ? | ? | ? | 29.3% | 23.9µM* | ?
Cc1ccc(-c2nn(-c3ccccc3)cc2C(=O)NCCCN2CCOCC2)cc1 | 2.0% | / | 4.7% | 9.4% | ? | 1.5%
O=C(NC(=O)c1ccccc1)Nc1ccccn1 | / | / | 1.26µM* | -22.6% | 0.269µM* | ?
O=C(Nn1cnc2ccccc2c1=O)c1ccc(Br)cc1 | 1.3% | / | -5.1%[1.84 µM] | 15.1% | ? | 14.7%
CC(C)NC(=O)COc1ccccc1C#N | 8.1% | -8.5% | 1.0% | -8.9% | -1.2% | 8.0%
CN1C(=O)N(CC(=O)N2CCN(S(=O)(=O)c3ccc(Cl)s3)CC2)C(=O)C12CCCCC2 | -3.8% | / | -4.6% | 0.5% | -1.5% | -5.2%
Cc1ccc(NC(=O)Nc2ccc(F)cc2)nc1 | -5.9% | 25.1µM* | 3.98µM* | ? | 10.7µM* | 8.0%
COc1ccc(OC)c(NC(=O)COC(=O)c2cc3c(s2)CCC3)c1 | 8.7% | 4.8% | -7.5% | 1.5% | -6.3% | 4.3%
COc1ccc(/C=N/NC(=O)c2cc3cc(OC)c(OC)cc3[nH]2)cc1 | ? | / | 0.3% | -1.9% | ? | 1.3%
Cc1ccccc1C(=O)NC(=S)Nc1sc2c(c1C#N)CCCC2 | -5.9% | -4.0% | -0.7% | -2.0% | 19µM* | 0.1%
CCOC(=S)SCC(=O)Nc1ncc(C)s1 | -6.7% | / | -29.7% | -19.2% | -9.0% | -5.8%
CCc1ccc(CNC(=O)c2cccc(-n3c(C)nc4cccnc43)c2)cc1 | / | / | / | / | -11.0% | /
OCC[C@@H]1C[C@@H](O)[C@H](O)[C@@]2(CCc3ccccc3CO2)O1 | 2.6% | / | 2.3% | -7.2% | 7.4% | 2.1%
COc1ccc(NC(=O)c2c(-c3ccc(C)cc3)nnc3ccccc23)cc1Cl | / | / | / | / | -6.9% | /
COc1ccc(-n2cc(CNCC3CCOCC3)c(-c3cccc(F)c3)n2)cc1 | -8.6% | / | -5.1% | -5.4% | ? | -3.3%
CCOc1ccc(CCNC(=O)CN2CCN(Cc3ccc(Cl)cc3)C2=O)cc1OCC | / | -42.5% | / | / | -2.1% | /
CCCC(=O)N1CCCC(c2nc(-c3cccc(OC)c3)no2)C1 (configuration not stated) | ? | 11.2µM* | 1.41µM* | 3.55µM* | 9.53µM* | ?
CCOc1ccc(OCC)c(NC(=O)c2cc(S(=O)(=O)N3CCCC3)cn2C)c1 | / | / | / | / | -5.7% | /
SMILES | uPA surface inh | SMN2 splice up | Rab9 promoter act | NPC1 promoter act | FLuc counter | ELG1 genotox
CC(C)CCSc1nc2ccccc2[nH]1 | / | 14.1µM* | 3.55µM* | 3.55µM* | 10.7µM* | ?
CCCCOC(=O)Nc1ccc2c(C)cc(=O)oc2c1 | -2.5% | 11.2µM* | 1.41µM* | 1.78µM* | 6.01µM* | 18.4µM*
Cc1ccc(/C=C2/SC(=O)NC2=S)o1 | -1.5% | -3.9% | -0.9% | -2.2% | 26.9µM* | 0.4%
O=C(CSc1c2c(nc3cc(Cl)ccc13)CCCC2)N1CCN(c2ccccc2F)CC1 | / | -32.1% | / | / | -14.2% | /
OC1CCN(Cc2ccc(OCc3ccccc3)cc2)CC1 | -6.6% | / | ? | 2µM* | 10.7µM* | ?
CCOC(=O)C1C(=O)C=C(c2ccc(C)cc2)CC1c1ccco1 (configuration not stated) | -0.8% | -3.1% | 17.7% | 2.2% | 12µM* | -0.1%
CC1CCc2onc(C(=O)N3CCN(c4ccccc4)CC3)c2C1 (configuration not stated) | / | / | / | / | 5.3% | /
CCSc1nnc2c(n1)[nH]c1c(C)cccc12 | -18.9% | -36.8% | 5.62µM* | 0.4% | 12µM* | ?
COc1ccc(C(=O)/C=C/c2ccccc2C(F)(F)F)cc1 | ? | -8.9% | 0.7% | 15.2% | 12µM* | -0.7%
COc1ccc(NC(=O)c2ccc(Oc3ncccn3)cc2)cc1 | -2.6% | 12.1% | ? | 15.5% | 16.9µM* | ?
COc1cc(Cl)c(C)cc1NC(=O)Cn1ncc2c(=O)oc3ccccc3c21 | / | 10.9% | / | / | 3.7% | /
CC(=O)N(C)c1ccc(NC(=O)Nc2ccc(Cl)cc2)cc1 | -6.9% | / | / | / | / | /
CC(=O)c1ccc(Nc2ccc3cc(S(=O)(=O)N4CCCC4)ccc3n2)cc1 | / | / | / | / | -11.9% | /
CCn1nnnc1SCC(=O)Nc1ccc2c(c1)OCCO2 | 0.3% | 11.2µM* | ? | 2.82µM* | 15.1µM* | ?
Cc1cc(=O)[nH]c(SC(C)C(=O)Nc2cccc3ccccc23)n1 (configuration not stated) | 2.2% | / | 1.1% | 0.9% | 0.9% | -0.4%
CN(c1ccc(C(=O)NCCSC(C)(C)C)cc1)S(C)(=O)=O | 1.9% | 11.2µM* | ? | ? | 19µM* | 10.3µM*
COc1ccc(C2C(=O)NN=C2C)cc1 (configuration not stated) | 10.7% | / | / | / | / | /
CCOc1ccc(-n2nc3ccc(N)cc3n2)cc1 | 10µM* | / | 14.3% | ? | 0.757µM* | ?
NC(=O)c1ccc(-c2noc(-c3ccccc3F)n2)cc1 | -1.3% | / | 0.316µM* | 0.316µM* | 3.01µM* | ?
CCn1cc(CNC(=O)c2ccc3nc(Cc4ccccc4F)oc3c2)cn1 | -4.9% | / | -5.8% | 0.5% | ? | 9.7%
COc1ccc(S(=O)(=O)N2CCC(C(=O)Nc3ccc(Oc4ccccc4)cc3)CC2)cc1OC | / | -43.9% | / | / | -0.4% | /
CCCN1CCC(=O)N([C@H](CSc2ccc(C)cc2)Cc2ccccc2)CC1 | -22.5% | / | -2.0% | -5.4% | -1.1% | -3.0%
CC(c1ccccc1)N1C(=O)c2ccc(C(=O)Nc3ccccc3C(=O)O)cc2C1=O (configuration not stated) | -1.3% | / | 3.4% | -5.0% | 23.9µM* | -12.1%
